The record followed here is PubChem BioAssay (Tox21).

Values without a mark were called inactive. Records with an inconclusive call do not appear. The source made the active and inactive calls. Unless noted, calls follow the shape of the full dose curve.

A short description of experiment [1]: Nuclear factor erythroid 2-related factor 2/antioxidant responsive element (Nrf2/ARE) small molecule agonists: qHTS cell viability counter screen in human keratinocytes (AID 1919968; active = well fitted curve in the direction sought with a large enough effect in the repeat runs; an effect the other way counts as inactive or inconclusive; also: nearly all actives have a fitted effect of over 55% in size). The method, boiled down:
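In human HaCaT keratinocytes stably expressing an ARE-driven luciferase, compound exposure lasted 23 h at 37 C under 5% CO2. Viable cells are quantified with a protease-based fluorogenic reagent (CellTiter-Fluor) read 1 h after addition.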
(Quantitative high-throughput screening tests each substance at several concentrations.)

The nature of experiment [2]: Nuclear factor erythroid 2-related factor 2/antioxidant responsive element (Nrf2/ARE) small molecule agonists: luciferase reporter gene qHTS assay in human keratinocytes (AID 1919969). Also: nearly all actives have a fitted effect of over 35% in size. Also: potency is read from the fitted curve at half-maximal effect. On the technique in general: Reporter assays use an easily measured gene product as a stand-in for the process of interest.
A short description of experiment [3]: G protein-coupled receptor (GPCR) small molecule agonists, calcium flux assay: HEK293 wild type cell line counter screen (AID 1920065). The method, boiled down:
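Fluorescence intensity signals activation. After overnight (18 h) culture and a 1 h calcium dye load at 37 C, compounds are added by pin tool and the plate read at 480/540 nm for 3 min in 1 s steps.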
On the technique in general: Calcium flux is commonly read through the fluorescence of an indicator in the cells.

Experiment [4] in a line: p53 small molecule agonists, cell-based qHTS assay with human liver microsomes (AID 1963577).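 Also: p53 response element beta-lactamase reporter cells with liver microsomes plus NADPH.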 The method, boiled down:
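16 h, 37 C exposure of p53RE-bla cells to compounds with human liver microsomes and NADPH (0.5 mg/mL final each); detection via LiveBLAzer mixture, 2 h dark at room temperature.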

Experiment [5] can be described thus: p53 small molecule agonists, cell-based qHTS assay with rat liver microsomes (AID 1963578). The method, boiled down: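 With rat liver microsomes and NADPH present (0.5 mg/mL final each), p53RE-bla cells are treated with compound for 16 h at 37 C. LiveBLAzer detection mixture is then applied for 2 h at room temperature in the dark.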
Experiment [6] is described as follows: p53 small molecule agonists, cell-based qHTS assay with rat liver microsomes: qHTS cell viability counter screen (AID 1963580). Also: nearly all actives have a fitted effect of over 45% in size. The method, boiled down:
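Counter screen for cytotoxicity under metabolic activation: rat liver microsomes and NADPH, 0.5 mg/mL final each, added with compounds to p53RE-bla HCT-116 cells; 16 h at 37 C, then ATP luminescence read.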

Experiment [7] in a line: p53 small molecule agonists, cell-based qHTS assay: qHTS cell viability counter screen (AID 1963581). Also: nearly all actives have a fitted effect of over 45% in size. The method, boiled down:
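Luminescence from CellTiter-Glo, reflecting ATP content, serves as the cytotoxicity measure; it is taken after the 2 h reporter substrate step in HCT-116 p53RE-bla cells dosed for 16 h at 37 C.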

A short description of experiment [8]: p53 small molecule agonists, cell-based qHTS assay (AID 1963582; active = well fitted activation curve with a large enough effect in the signal ratio in the repeat runs, not every such curve was filed as active; the % refers to the signal ratio). The method, boiled down: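 After plating, p53RE-bla cells sat 5 h in the incubator; compounds or DMSO vehicle were pinned in; a 16 h incubation at 37 C followed; FRET substrate was added and, 2 h later at RT, fluorescence was measured.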
Experiment [9] is described as follows: cAMP Responsive Elements (CRE) small molecule agonists, cell-based qHTS assay (AID 1963590). The method, boiled down:
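Compound exposure lasted 3 h at 37 C/5% CO2 in CRE-bla HEK 293T cells grown in assay medium with 10% dialyzed FBS and 25 mM HEPES. Reporter signal came from LiveBLAzer B/G FRET substrate, 2 h, room temperature.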

A short description of experiment [10]: cAMP Responsive Elements (CRE) small molecule antagonists, cell-based qHTS assay (AID 1963591; active = well fitted inhibition curve with a large enough effect in the signal ratio in the repeat runs, not every such curve was filed as active; the % refers to the signal ratio). The method, boiled down:
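Stimulation used NKH477 at a final 0.25 uM for 3 h in compound-treated CRE-bla HEK293T cells, seeded 18 h beforehand. Reporter activity was measured with LiveBLAzer B/G FRET substrate after 2 h at room temperature.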

Experiment [11] deals with Beta-2 adrenergic receptor (Homo sapiens) (UniProt P07550). Description: Adrenergic beta2 receptor (ADRB2) small molecule antagonists, cell-based qHTS assay (AID 1963592). Also: series mostly up to about 92 µM; nearly all actives have a fitted effect of over 50% in size. The method, boiled down: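 Assay format: CHO-ADRB2 cells, 18-20hr seeding at 37C/5% CO2, then compound plus 1nM isoproterenol agonist mix for 0.5hr RT. Homogeneous time-resolved fluorescence cAMP detection after 1hr, expressed as 665/615 nm ratio.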
Beta-2 adrenergic receptor (Homo sapiens), sequence (P07550 whole entry, looked up): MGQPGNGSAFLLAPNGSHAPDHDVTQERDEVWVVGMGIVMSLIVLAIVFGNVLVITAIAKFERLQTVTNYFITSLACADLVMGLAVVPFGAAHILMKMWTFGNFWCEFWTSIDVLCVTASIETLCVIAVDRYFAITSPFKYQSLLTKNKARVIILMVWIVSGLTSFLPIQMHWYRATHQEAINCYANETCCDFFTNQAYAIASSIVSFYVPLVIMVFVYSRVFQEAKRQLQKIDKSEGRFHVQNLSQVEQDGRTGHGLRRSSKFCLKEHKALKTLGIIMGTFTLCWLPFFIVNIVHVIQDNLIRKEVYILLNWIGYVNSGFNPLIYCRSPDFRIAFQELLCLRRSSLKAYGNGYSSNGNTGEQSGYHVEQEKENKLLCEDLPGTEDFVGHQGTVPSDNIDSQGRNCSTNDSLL

The target is the same in experiment [12]. Description: Adrenergic beta2 receptor (ADRB2) small molecule agonists, cell-based qHTS assay (AID 1963593).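 Also: CHO cells stably overexpressing human ADRB2.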 The method, boiled down: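 CHO cells stably over-expressing ADRB2 were plated overnight at 37C, then dosed with compounds plus a stimulation mix containing 100uM IBMX and 25uM Ro-20-1724 for 0.5hr at room temperature. cAMP was measured by HTRF competition, 1hr.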

Experiment [13] concerns the target D(2) dopamine receptor (Homo sapiens) (UniProt P14416). Description: Dopamine D2 receptor (DRD2) small molecule agonists, cell-based qHTS assay (AID 1963594). Also: nearly all actives have a fitted effect of over 35% in size. The method, boiled down:
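HEK293 cells stably expressing DRD2 were cultured 24 h at 37 C, then given Ro20-1724 (0.1 mM final) and compounds for 10 min at room temperature. NKH477 (200nM) was then added for 30 min. cAMP was read by HTRF.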

The target is the same in experiment [14]. In words: Dopamine D2 receptor (DRD2) small molecule antagonists, cell-based qHTS assay (AID 1963595; active = well fitted inhibition curve with a large enough effect in the signal ratio in the repeat runs, with a control signal flat; the % refers to the signal ratio). The method, boiled down: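 Antagonist mode in DRD2-HEK293 cells: after compound addition with 0.1 mM Ro20-1724, cells received quinpirole (12 nM) and NKH477 (200 nM) for 30 min at room temperature; HTRF cAMP read after 1 h detection.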
Experiment [15] in a line: p53 small molecule agonists, cell-based qHTS assay with human liver microsomes: qHTS cell viability counter screen (AID 1963579). Also: nearly all actives have a fitted effect of over 45% in size. The method, boiled down:
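In this multiplexed counter screen, the reporter plates were subsequently treated with CellTiter-Glo so that cell viability, reflected by luminescence, could be recorded for p53RE-bla cells dosed 16 h with compounds under microsomal activation (HLM and NADPH).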

Experiment [16] concerns the target 5-hydroxytryptamine receptor 2A (Homo sapiens) (UniProt P28223). In words: 5-hydroxytryptamine receptor 2A (HTR2A) small molecule antagonists, cell-based qHTS assay (AID 1963586). Also: nearly all actives have a fitted effect of over 45% in size. The method, boiled down: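 CHO cells stably expressing human HTR2A were plated for 18 h at 37 C, then loaded with calcium dye for 1 h. Compounds were preincubated 5 min at room temperature before DOI (4 nM solution) was added. Kinetic fluorescence was read for 3 min.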

The target is the same in experiment [17]. In words: 5-hydroxytryptamine receptor 2A (HTR2A) small molecule agonists, cell-based qHTS assay (AID 1963587). Also: nearly all actives have a fitted effect of over 30% in size. The method, boiled down:
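HTR2A-CHO cells, plated 18 h at 37 C/5% CO2, dye-loaded 1 h at 37 C; compounds in DMSO added by pin tool (agonist mode). Intracellular calcium flux read as kinetic fluorescence on FDSS over 2 min at 1 s intervals.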

Experiment [18] has as its target Muscarinic acetylcholine receptor M1 (Homo sapiens) (UniProt P11229). Description: Cholinergic receptor muscarinic 1 (CHRM1) small molecule antagonists, cell-based qHTS assay (AID 1963588). Also: nearly all actives have a fitted effect of over 40% in size. The method, boiled down:
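Compounds were tested at 15 concentrations in three independent runs. Dye-loaded CHRM1-CHO cells were exposed 5 min at room temperature before stimulation by acetylcholine added at 50nM. Intracellular calcium was read kinetically on FDSS for 3 min.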

For experiment [19] the target is unchanged. Description: Cholinergic receptor muscarinic 1 (CHRM1) small molecule agonists, cell-based qHTS assay (AID 1963589). Also: nearly all actives have a fitted effect of over 35% in size. The method, boiled down: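 Fluorescent calcium dye reports M1 activation in stably transfected CHO cells. Compounds, 15 concentrations, added after 1 h dye loading at 37 C; kinetic reading at 1 sec intervals.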
In experiment [20] the target is KiSS-1 receptor (Homo sapiens) (UniProt Q969F8). In words: Human kisspeptin (KISS1R) small molecule agonists, calcium flux assay in KISS1R-HEK293 cells (AID 1920064; active = well fitted curve in the direction sought with a large enough effect in the repeat runs; an effect the other way counts as inactive or inconclusive). The method, boiled down:
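Concentration-response testing used 15 concentrations in triplicate on human KISS1R-expressing HEK293 cells. Calcium-dependent fluorescence (Ex/Em 480/540) was followed kinetically for 3 min after compound transfer.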
% is scaled to controls: 0 for no effect and ±100 for the full control effect.

5-hydroxytryptamine receptor 2A (Homo sapiens), sequence (P28223 whole entry, looked up): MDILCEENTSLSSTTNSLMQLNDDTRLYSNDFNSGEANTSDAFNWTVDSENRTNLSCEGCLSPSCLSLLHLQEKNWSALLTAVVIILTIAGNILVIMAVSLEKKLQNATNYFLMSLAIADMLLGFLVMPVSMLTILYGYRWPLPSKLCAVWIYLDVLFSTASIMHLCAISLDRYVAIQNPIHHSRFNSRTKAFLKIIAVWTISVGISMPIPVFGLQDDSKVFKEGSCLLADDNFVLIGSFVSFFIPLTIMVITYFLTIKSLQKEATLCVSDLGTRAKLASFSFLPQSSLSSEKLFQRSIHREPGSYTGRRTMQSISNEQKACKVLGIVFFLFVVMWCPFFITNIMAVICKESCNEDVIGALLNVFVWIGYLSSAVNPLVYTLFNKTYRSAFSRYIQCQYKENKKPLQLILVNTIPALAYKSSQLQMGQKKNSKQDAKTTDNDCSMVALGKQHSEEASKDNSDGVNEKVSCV
Muscarinic acetylcholine receptor M1 (Homo sapiens), sequence (P11229 whole entry, looked up): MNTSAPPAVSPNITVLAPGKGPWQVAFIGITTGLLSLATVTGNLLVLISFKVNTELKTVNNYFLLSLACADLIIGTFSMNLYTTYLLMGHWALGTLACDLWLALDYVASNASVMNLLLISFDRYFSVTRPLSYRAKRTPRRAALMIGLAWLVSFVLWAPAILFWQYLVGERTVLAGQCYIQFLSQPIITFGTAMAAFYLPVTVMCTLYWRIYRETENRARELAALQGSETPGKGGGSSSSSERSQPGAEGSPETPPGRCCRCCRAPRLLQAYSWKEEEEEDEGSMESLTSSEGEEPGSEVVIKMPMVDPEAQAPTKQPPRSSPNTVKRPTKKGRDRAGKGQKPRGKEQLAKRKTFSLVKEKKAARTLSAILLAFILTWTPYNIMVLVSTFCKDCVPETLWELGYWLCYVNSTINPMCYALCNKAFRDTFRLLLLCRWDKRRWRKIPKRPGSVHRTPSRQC
D(2) dopamine receptor (Homo sapiens), sequence (P14416 whole entry, looked up): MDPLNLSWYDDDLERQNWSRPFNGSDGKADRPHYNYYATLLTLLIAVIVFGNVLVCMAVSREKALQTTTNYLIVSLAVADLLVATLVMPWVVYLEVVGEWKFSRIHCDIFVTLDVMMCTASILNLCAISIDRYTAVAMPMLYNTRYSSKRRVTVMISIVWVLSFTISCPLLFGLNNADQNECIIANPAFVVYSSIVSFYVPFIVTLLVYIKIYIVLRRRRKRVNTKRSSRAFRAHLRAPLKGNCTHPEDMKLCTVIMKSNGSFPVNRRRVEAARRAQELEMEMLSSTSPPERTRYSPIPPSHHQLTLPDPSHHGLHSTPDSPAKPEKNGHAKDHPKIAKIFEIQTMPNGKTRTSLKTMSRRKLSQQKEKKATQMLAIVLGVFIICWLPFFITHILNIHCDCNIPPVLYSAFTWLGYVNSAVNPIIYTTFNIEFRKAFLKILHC
KiSS-1 receptor (Homo sapiens), sequence (Q969F8 whole entry, looked up): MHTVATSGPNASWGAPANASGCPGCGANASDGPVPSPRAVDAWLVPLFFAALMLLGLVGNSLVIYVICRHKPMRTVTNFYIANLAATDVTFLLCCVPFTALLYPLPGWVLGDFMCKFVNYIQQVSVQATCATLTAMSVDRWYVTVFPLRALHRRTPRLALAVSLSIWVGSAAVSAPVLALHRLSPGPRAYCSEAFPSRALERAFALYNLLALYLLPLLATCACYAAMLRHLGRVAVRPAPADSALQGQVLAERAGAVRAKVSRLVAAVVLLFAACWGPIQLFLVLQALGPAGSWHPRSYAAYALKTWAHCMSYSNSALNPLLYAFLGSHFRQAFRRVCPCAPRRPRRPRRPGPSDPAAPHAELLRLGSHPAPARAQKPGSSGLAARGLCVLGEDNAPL

Consider `Nc1ccc(S(=O)(=O)Nc2ccnn2-c2ccccc2)cc1`, for which the activity change, negative = cytotoxicity is 8.64% [at 19 µM] in experiment [1], -1.12% [at 13.5 µM] in experiment [6] and -3.47% [at 13.5 µM] in experiment [7]. The activity, positive = activation in [2] was 4.54% [at 19 µM]. In addition, the activation in experiment [3] was 0.406% [at 11.8 µM]; in experiment [4] it was 4.03% [at 13.5 µM]; in experiment [5] it was 0.115% [at 13.6 µM]; in experiment [8], 1.07% [at 13.5 µM]; in experiment [9], -0.057% [at 19 µM]; in experiment [13] it was -21.6% [at 19 µM]. The figures for the activity change, negative = inhibition in experiment [10], in [11] and in experiment [14] were 0.401% [at 18.9 µM], 0.77% [at 19 µM] and 1.2% [at 18.9 µM], respectively. Moreover, the Potency entry in experiment [12] was “inactive”.
`COC(=O)CS`: the Potency entry in experiment [1], in experiment [4], in experiment [5], in experiment [15], in experiment [6] and in experiment [7] was “inactive” each time. In addition, the Potency entry in experiment [8], in experiment [16], in experiment [17], in [18], in experiment [19] and in experiment [9] was “inactive” each time. Further, the Potency entry in [11], in [13] and in experiment [14] was “inactive” each time. Further, the Potency in [2] was 52.4 µM (active).
For the molecule `CCCCOC(=O)[C@@H](C)Oc1ccc(Oc2ccc(C(F)(F)F)cn2)cc1`, the Potency result in experiment [1], in experiment [2], in [4], in experiment [5], in experiment [6] and in [7] was “inactive” throughout. The Potency entry in experiment [8], in [16], in experiment [17], in experiment [18], in [19] and in experiment [10] was “inactive” in each case. The Potency entry in [11], in [13] and in [14] was “inactive” each time. Moreover, the result in [3] was inactive.
Turning to `Nc1ncnc2c1ncn2[C@@H]1O[C@H](CO)[C@@H](O)[C@H]1O`, the Potency result in [1], in experiment [2], in experiment [4], in [5], in experiment [15] and in [6] was “inactive” each time. Moreover, the Potency result in experiment [16], in experiment [17], in experiment [18], in experiment [19], in experiment [9] and in experiment [10] was “inactive” in each case. Further, the Potency entry in [11] and in [14] was “inactive” throughout. Moreover, the result in experiment [3] was inactive.
With `CN(C(=O)C(Cl)Cl)c1ccc(OC(=O)c2ccco2)cc1`, the Potency entry in experiment [1], in experiment [2], in experiment [4], in experiment [5], in experiment [15] and in [6] was “inactive” in each case. Besides, the Potency entry in experiment [7], in [8], in experiment [16], in [17], in [18] and in experiment [19] was “inactive” each time. Moreover, the Potency result in experiment [9], in experiment [10], in experiment [11], in experiment [13] and in experiment [14] was “inactive” throughout. The result in experiment [20] and in [3] was inactive.
For `O=C1c2cccc(O)c2C(=O)c2c(O)cc(CO)cc21`, the Potency entry in experiment [1], in experiment [4], in [5], in experiment [15], in experiment [6] and in experiment [7] was “inactive” in each case. For the same molecule, the Potency result in [8], in experiment [16], in experiment [17], in experiment [18], in experiment [19] and in experiment [10] was “inactive” each time. Moreover, the Potency result in [11], in experiment [12], in experiment [13] and in experiment [14] was “inactive” throughout. The Potency in experiment [2] is 13.7 µM (active).
For `Cc1cccc(C(=O)O)c1[N+](=O)[O-]`, the Potency result in experiment [1], in [2], in experiment [5], in experiment [15], in [6] and in [7] was “inactive” throughout. The Potency entry in [8], in experiment [18], in [19], in experiment [9], in [11] and in experiment [13] was “inactive” in each case. Also, the Potency entry in experiment [14] was “inactive”. For the same molecule, in experiment [3], the result was inactive.
Turning to `CC(=O)NO`, the Potency entry in experiment [1], in experiment [2], in [4], in experiment [5], in experiment [6] and in experiment [8] was “inactive” each time. Besides, the Potency entry in [16], in experiment [17], in experiment [18], in experiment [19], in experiment [9] and in experiment [10] was “inactive” each time. For the same molecule, the Potency result in experiment [11], in experiment [12], in [13] and in [14] was “inactive” each time. For the same molecule, the outcome in experiment [3] was inactive.
